From the supplement of paper PMC3334620
Over roughly 33,000 sequences, “E-score (-0.5 to 0.5)” has its median near -0.013; the highest 2% begin near 0.3. Shown is part of a subset that was picked to be rich in the highest values.

What follows are sequences tested against T1, Msn1 (UniProt P22148) (assay: PBM E-score (8-mer binding enrichment) (E-score (-0.5 to 0.5)); higher = stronger / more preferred TF binding). Details: protein concentration: 200 nM; construct: GST-full length.
T1 sequence: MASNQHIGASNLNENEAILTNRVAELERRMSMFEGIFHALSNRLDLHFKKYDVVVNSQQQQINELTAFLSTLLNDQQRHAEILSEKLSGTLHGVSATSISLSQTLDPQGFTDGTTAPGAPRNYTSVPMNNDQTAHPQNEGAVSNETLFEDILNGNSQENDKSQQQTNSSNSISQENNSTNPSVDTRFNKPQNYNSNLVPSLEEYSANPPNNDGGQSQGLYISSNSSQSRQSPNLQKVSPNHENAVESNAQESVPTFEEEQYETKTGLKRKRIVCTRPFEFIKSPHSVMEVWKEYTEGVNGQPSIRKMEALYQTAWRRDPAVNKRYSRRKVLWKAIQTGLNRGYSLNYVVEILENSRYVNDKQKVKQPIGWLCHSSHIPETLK
Method in brief: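 Each ungapped eight-base word and its reverse complement, pooled, received an E-score from the Universal PBM Analysis Suite. Underlying scans, normalised with masliner, recorded fluorescent anti-GST bound to GST-tagged yeast transcription factors. These were applied at about 100-200 nM to universal all-10-mer Agilent arrays double-stranded by primer extension.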

| Sequence | PBM E-score |
| --- | --- |
| CCTAGACA | 0.0613 |
| ACTGTCTA | 0.022 |
| CACGGACG | 0.175 |
| AAAACAAT | 0.127 |
| TTCGACAA | 0.191 |
| CAGAACAC | -0.0663 |
| AACGTCAG | -0.248 |
| GTGACGAA | -0.0509 |
| CCCGACAG | 0.052 |
| GTGTGACA | 0.17 |
| CAGTCACG | -0.198 |
| CCAAATGC | -0.0167 |
| CCCTGCAG | -0.245 |
| AGGGGGCC | -0.412 |
| CATAGATC | 0.0219 |
| GACAGGAC | 0.17 |
| AATTAGTC | 0.272 |
| ATACCCAA | 0.195 |
| CCGGGACC | -0.159 |
| GATGACAC | 0.06 |
| ATTAAAAG | 0.156 |
| ATCACCAA | -0.0626 |
| GATAAGGC | 0.0376 |
| GACATGGA | 0.342 |
| CGACAGAC | -0.0767 |

| Sequence | PBM E-score |
| --- | --- |
| GACCATGC | 0.0413 |
| AGGGTTTG | -0.0242 |
| AATTGTCA | 0.359 |
| GATGGTCA | -0.0299 |
| AAAACCTG | 0.0428 |
| CCGGGACA | 0.457 |
| AAAGGCCG | -0.00669 |
| CACTTCCA | -0.0388 |
| ACTAAAAA | 0.309 |
| CGGTACAG | 0.054 |
| AGGACTAT | -0.131 |
| GTTGTCTA | 0.165 |
| GTGGGACA | 0.455 |
| GTGTCGCA | 0.0382 |
| ACTTTGTC | 0.41 |
| ACAAATTC | 0.306 |
| AGTCTGTC | 0.0754 |
| ACCTAAAA | 0.0426 |
| GATTTGTA | 0.31 |
| CACAATAC | -0.0413 |
| CCTGTCTC | -0.0622 |
| AATACCTG | -0.0275 |
| TACATAAA | 0.15 |
| ACAGGACT | -0.0485 |
| ATGTCCAC | 0.446 |

| Sequence | PBM E-score |
| --- | --- |
| CAGTTGTA | 0.069 |
| GACAAATA | 0.483 |
| CGGACGAA | 0.337 |
| CAGGTAGA | -0.142 |
| ATTCGGAA | 0.167 |
| AGATTGTG | -0.0281 |
| CACATGAA | 0.0613 |
| AATTTTGA | 0.161 |
| CACGACAA | 0.256 |
| CCGGCTCC | -0.269 |
| GGGACCAA | -0.0643 |
| AAATGTAG | -0.0386 |
| ACCAACAG | -0.127 |
| AGAGACAA | 0.375 |
| CATGTCGG | 0.224 |
| ATGTTTTG | 0.12 |
| AGCAGACA | 0.0142 |
| AGAGGTAG | -0.163 |
| GTGGACTA | 0.144 |
| TATGGAGA | 0.0848 |
| CTGTGTCC | 0.439 |
| ATTTAATA | 0.336 |
| AGCCTGTG | -0.221 |
| CGTCCGAA | 0.222 |
| ATGAAGTC | -0.0197 |

| Sequence | PBM E-score |
| --- | --- |
| ATCGGACA | 0.369 |
| CCAAGAAA | 0.0697 |
| ATGAGACG | -0.109 |
| GCGACAAC | 0.167 |
| CTTGGACA | 0.44 |
| ACCCGTTA | 0.00896 |
| CCTGCGGA | 0.00937 |
| CCCGAGAA | 0.0155 |
| GCAGGACC | -0.0863 |
| CACATCTA | 0.0157 |
| AAATTTGT | 0.363 |
| CGTTGTGC | 0.114 |
| ATTGTCAC | 0.297 |
| ATGCAGTC | -0.186 |
| CGCAATAA | 0.212 |
| GACAATCC | 0.355 |
| AGTGTCGG | 0.202 |
| GCAAATAA | 0.0601 |
| CCACATAC | 0.0664 |
| TATGACCA | 0.0481 |
| TGTCCAAA | 0.473 |
| AACATGTG | 0.0694 |
| GGCGAAAA | 0.24 |
| GCTGGACA | 0.276 |
| GATGTCGA | 0.0163 |

| Sequence | PBM E-score |
| --- | --- |
| AAGACATG | 0.337 |
| ACAAAATA | 0.188 |
| CCTGGACG | -0.182 |
| ATCCGAGA | 0.187 |
| TTATTAAA | 0.29 |
| AAGACAAA | 0.45 |
| GCCGACGC | 0.0201 |
| ACACATTG | 0.171 |
| GCATTGAA | -0.0579 |
| ACATACAT | 0.309 |
| TCCTTAGA | 0.117 |
| ACAATGGG | 0.196 |
| AAGTGCGC | -0.108 |
| CTTATCTA | 0.0318 |
| TAGCAGGA | 0.0461 |
| GACAAAGA | 0.404 |
| CGAATAAC | 0.0021 |
| CCGAACGC | 0.158 |
| CGTGTCTA | 0.166 |
| GCGCTAGA | -0.116 |
| ACAAAATG | 0.312 |
| ACGCAAGC | -0.0684 |
| CATTTGGC | 0.0384 |
| GAGGAGCA | -0.184 |
| CCTGTCCA | 0.156 |

| Sequence | PBM E-score |
| --- | --- |
| CTCTTGCC | -0.0644 |
| ATATGAGA | 0.0596 |
| ACAGCCTG | -0.0349 |
| AAGTTGTC | 0.298 |
| GACATATC | 0.451 |
| AGGTACCA | -0.036 |
| CGAATGTC | 0.386 |
| CTTTGTAA | 0.168 |
| CCGTGTCC | 0.413 |
| GACATTTA | 0.474 |
| ACTTGTCT | 0.407 |
| AAAAAGTC | 0.418 |
| CAATGTGC | -0.121 |
| ATGCTGTC | 0.0368 |
| ACAATTGA | 0.257 |
| ATGTCATG | 0.411 |
| AAGGACGT | 0.32 |
| AATGGCTA | -0.0496 |
| CGGGCAAG | 0.0918 |
| AAATTTGA | 0.19 |
| GGAGACAC | 0.0421 |
| GGGTCCAA | -0.104 |
| CAACGTTG | 0.128 |
| CTGAGCTC | 0.0318 |
| AAGGGACT | 0.0205 |

| Sequence | PBM E-score |
| --- | --- |
| AATCAAAA | 0.089 |
| TCCGACAA | 0.372 |
| CAGGTGAA | 0.0265 |
| GACCATTA | 0.0825 |
| AAAAATGG | 0.311 |
| CCGGTACG | -0.262 |
| CAGTTTAC | -0.0477 |
| TGCGGACA | 0.427 |
| CGACACGA | 0.274 |
| TACAAATA | 0.281 |
| AGTCGAGA | 0.0774 |
| AACTTGTA | 0.107 |
| GACAAACC | 0.445 |
| AGCAATTG | 0.00301 |
| ACCAGGAA | -0.0403 |
| AAGACTAT | -0.0507 |
| AGACAACT | 0.147 |
| CGATTAAA | 0.0941 |
| AGCCTACA | -0.135 |
| GCCTTTGA | 0.0544 |
| ATAACAAT | 0.00977 |
| GATTCTAA | 0.0481 |
